Assay outcomes from PubChem BioAssay.
Pf growth 48h = P. falciparum growth inhibition at 48 hours (one generation) | P. falciparum luciferase growth in erythrocytes, 48 h | 310,000 compounds, 5.9% hits | Potency, µM (doses to about 28.7 µM), actives largely listed as inhibitors
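Cell-based growth assay: transgenic P. falciparum expressing firefly luciferase, cultured in red cells within RPMI 1640 containing 0.5% w/v Albumax, 24 mM bicarbonate and gentamycin. A drop in luciferase activity indicates inhibition.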
Cycloheximide cs = affects cycloheximide protein synthesis inhibition readout, counter-screen; cell reporter, cycloheximide protein synthesis inhibition counterscreen; max response, %; 300,000 compounds, 12% hits; AID 2314; in the data active means max response mostly above about 13%, no sharp cut-off; inactive means mostly below about 14%; further: read at 38.3 µM for the half of the compounds with a filed dose
Pf growth 96h = P. falciparum growth inhibition at 96 hour, primary screen for plastid delayed-death inhibitors; AID 504834; P. falciparum luciferase reporter growth, 96 h; 320,000 compounds, 6.9% hits; Potency, µM (series often up to 28.7 µM), most hits filed as inhibitors
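Cell-based qHTS: luciferase-tagged P. falciparum in erythrocytes (2% hematocrit, 0.05% parasitemia final) incubated with compounds for 96 hours, 37 C, 5% CO2; luciferase detection reagent then added and luminescence measured.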
Shiga toxin inh = Shiga toxin inhibition; Vero cells, Shiga toxin protein synthesis inhibition reporter; inhibition, % at 38.7 µM; 290,000 compounds, 9.2% hits; AID 2315; in the data active means inhibition mostly above about 28%, no sharp cut-off; inactive means mostly below about 43%
Hits are given with their value; 0 = inactive; ? = inconclusive; - = no result shown; [ ] = another dose, or the depositor's remark. An excerpt weighted towards active compounds, which were near 21% of everything screened. Unless noted, the call rests on the fitted dose curve; in most records, active means well fitted inhibition curve with a large enough effect; inconclusive means small, poorly fitted or top-dose-only effect, or another doubt; inactive means no such curve, though single readings can be large or run the other way.

SMILES	Pf growth 48h	Cycloheximide cs	Pf growth 96h	Shiga toxin inh
Cc1ccc(NC(=O)CN2CCc3ccccc3C2)cc1F	0	0	0	0
COC(=O)Cc1[nH]c(=S)[nH]c1C(=O)OC	0	0	0	0
O=C(CC1(O)C(=O)Nc2ccc(Br)cc21)c1ccc2c(c1)OCO2 (stereo unspecified)	0	0	0	0
CC1CCc2ccccc2N1C(=N)N(C)C (stereo unspecified)	0	0	0	0
CN(C)c1cccc(C(=O)OC(C(=O)Nc2ccc([N+](=O)[O-])cc2Br)c2ccccc2)c1 (stereo unspecified)	?	0	?	0
Cc1ccc(C(=O)N2CCN(c3ccc(NC(=O)c4ccc(Br)o4)cc3)CC2)cc1	10µM	0	-	0
CC1(C)CNC(=O)c2sc(N3CCOCC3)nc2C1	?	0	0[5.75 µM]	0
CCOC(=O)CCc1c(C)c2ccc(OCC(=O)N(CC)CC)c(C)c2oc1=O	10.4µM	0	-	0
CC(NC(N)=O)C12CC3CC(CC(C3)C1)C2 (stereo unspecified)	0	0	0	0
O=C(Nc1ccc2snnc2c1)N1CCOCC1	0	0	0	0
O=C(Nc1ccc([N+](=O)[O-])cc1O)Nc1ccccc1Br	-	36	-	61
Cc1ccc(C(=O)OCc2cn3ccccc3n2)cc1	0	14.9	0	0
C=Cc1ccc(Cn2nc(-c3ccccc3)ccc2=O)cc1	0	0	0	0
COc1ccc2c(c1)CCC/C2=N/OC(=O)c1ccccc1OC	0	29	?	0
COc1ccc(OCc2nnc(SCC(=O)Nc3ccccc3F)o2)cc1	0	0	0	0
COc1cccc(OC)c1C(=O)Nc1ccc2c3c(cccc13)CC2	0	0	0	0
CC1CCCCC12NC(=O)N(CC(=O)N1CCc3ccccc3C1)C2=O (stereo unspecified)	0	-	0	-
COc1ccc(CNC(=O)C2CCN(S(=O)(=O)N3CCCC3)CC2)c(OC)c1	0	0	0	0
O=C(c1cnccn1)N1CCN(C/C=C/c2ccccc2)CC1	0	0	?	0
CCCCC[C@H](O)/C=C/[C@H]1[C@H](O)CC(=O)[C@@H]1C/C=C\CCCC(=O)O	0	-	0	-
COc1ccc(/C=N/Nc2ncnc3scc(-c4ccccc4)c23)cc1OC	-	0	10µM	0
Cc1cc(C)c(C#N)c(SCc2nc3ccccc3[nH]2)n1	-	36	0	94
COc1ccccc1-c1c(C)nn2c(N3CCCCCC3)cc(C)nc12	10.4µM	0	9.28µM	0
CCc1cc2c(=O)c(Oc3ccccc3F)c(C)oc2c(CN(C)C)c1O	8.3µM	0	0	0
CC1CC(=O)c2cnc(NCc3ccco3)nc2C1 (stereo unspecified)	0	16	?	0
SMILES	Pf growth 48h	Cycloheximide cs	Pf growth 96h	Shiga toxin inh
O=C(c1cc([N+](=O)[O-])ccc1N1CCOCC1)N1CCN(S(=O)(=O)c2cc(Cl)ccc2Cl)CC1	10.4µM	-	?	-
COc1cccc(OC)c1OCCCOc1ccc([N+](=O)[O-])cc1Cl	0	0	0	0
Cc1c(Cc2ccccc2)c(=O)oc2c(C)c(OCC(=O)Nc3ccc(C#N)cc3)ccc12	?	0	2.1µM	0
COCCNc1cc(C)nc2c(-c3ccccc3OC)c(C)nn12	0	0	2.33µM	0
Cc1nc(N2N=C(c3ccc(Cl)cc3)CC2c2ccco2)sc1C(=O)N(C)C (stereo unspecified)	?	27	?	0
CC(C)CC1COC(=O)N1 (stereo unspecified)	0	0	0	0
CCCCC(=O)Nc1nc2c(OC)ccc(OC)c2s1	-	0	?	0
O=C(CN1C(=O)NC2(CCCC2)C1=O)N1CCc2ccccc2C1	0	0	0	0
Cc1ccc2nc(SCC(=O)c3c[nH]c4ccccc34)[nH]c2c1	2.9µM	0	?	71
COCCCNC(=S)Nc1cc2oc3ccccc3c2cc1OC	?	11	?	0
CCOC(=O)c1cc(-c2ccc([N+](=O)[O-])cc2)nc2c1c(=O)[nH]c(=O)n2Cc1ccccc1	0	0	0	0
COc1cc(OC)c(C(=O)OCC(=O)NCC2CCCCC2)cc1OC	0	-	0	-
CCC(C(=O)NC(C)(C)C)N(Cc1cccs1)C(=O)CNS(=O)(=O)c1ccccc1 (stereo unspecified)	2.3µM	0	0	0
CCCCC(=O)NC(c1cccc([N+](=O)[O-])c1)c1c(OC(C)=O)ccc2ccccc12 (stereo unspecified)	0.83µM	17	0	0
CSc1ccccc1OCc1cc(C(=O)N2CCC[C@H]2C(N)=O)no1	0	0	?	0
Cc1ccc2nc(N/C(=N/S(=O)(=O)c3ccc(F)cc3)c3ccccc3)sc2c1	0	48.1	0	131.6
Nc1nc(CCOc2ccc(F)cc2)cs1	0	33	0	154
Cc1ccc(-c2nn(-c3ccccc3)cc2CNCc2ccccc2)cc1	?	0	0	0
CC12COC3(C(=O)Nc4ccc5ccccc5c4)CC1CCC32C (stereo unspecified)	0	35.4	0	122.1
CCCCc1cc(=O)oc2cc(OCC(=O)N3C[C@H]4C[C@@H](C3)c3cccc(=O)n3C4)ccc12	0	0	8.28µM	0
Cc1[nH]n(-c2cccc(Cl)c2)c(=O)c1-c1ccccc1	-	0	5.9µM	0
Cc1cccc(NC(=O)NC(=O)c2ccccc2)n1	0	0	0	74
Oc1ccc(/C=N/n2cc(-c3ccccc3)[nH]c2=S)cc1	?	0	?	0
COc1ccc(NC(=O)CN2CCN(c3ccccc3)CC2)cc1	0	0	0[5.75 µM]	0
COc1ccccc1C(CNC(=O)c1ccc(NS(=O)(=O)c2ccc3c(c2)OCCO3)cc1)N(C)C (stereo unspecified)	?	-	11.7µM	-
SMILES	Pf growth 48h	Cycloheximide cs	Pf growth 96h	Shiga toxin inh
CN(c1ccc(C(=O)Nc2ccccc2C(=O)N2CCCC2)cc1)S(C)(=O)=O	0	0	-	0
COc1ccccc1NS(=O)(=O)c1cc(NC(=O)c2cccs2)ccc1N1CCCC1	?	0	?	0
c1ccc(CNc2nc(NCc3ccccc3)c3ccccc3n2)cc1	1.2µM	0	0.74µM	0
Cc1ccc(C=Nc2ccc(N(C)C)cc2)o1	?	24.2	0.928µM	109.0
CCOc1ncccc1C(=O)Nc1nnc(C)s1	0	0	0	0
COCCCNc1oc(COc2ccc(Cl)cc2Cl)nc1C#N	-	0	13µM	0
CCOC(=O)c1[nH]c2ccc(OC)cc2c1NC(=O)c1ccccc1C(=O)O	0	35	0	64
COc1cc(OC)cc(C(=O)Nc2ccc3c(c2)OCCO3)c1	0	26	?	-
COc1ccc(N2CC(NC(=O)NCCC(C)C)CC2=O)cc1 (stereo unspecified)	?	0	0	0
CC(=O)c1ccc(OCc2cc(C(=O)NC(C)CCn3cccn3)no2)cc1 (stereo unspecified)	0	66	0	111
C=CCN=c1scc(C)n1/N=C/c1ccc(O)c(O)c1	?	37	0	65
O=C(CSc1nc2ccccc2s1)NCCCN1CCOCC1	-	0	0	0
COc1ccc(NC(=O)Nc2ccc3c(c2)CCC3)cc1OC	0	17.4	?	0
CCCOc1ccc(C(=O)CCNC(Cc2c[nH]c3ccccc23)C(=O)O)cc1 (stereo unspecified)	0	0	0	0
O=[n+]1c2c(n([O-])c3cc(F)ccc31)CCCC2	0	0	0	0
CCCCC(=O)Nc1cc(C(=O)NCCc2ccccc2)ccc1Cl	0	18	0	0
O=C(CCCc1ccccc1)Nc1ccnn1C1CCN(Cc2ccc(CO)o2)CC1	0	0	0	0
CNc1ccc(Br)cc(C(=O)/C=C/c2ccc3c(c2)OCO3)c1=O	0	24.9	?	0
